The values below come from PubChem BioAssay AID485347 (National Center for Advancing Translational Sciences (NCATS), 2010).

About 1,200 (0.35%) of roughly 340,000 compounds were called active. The entries come from a sample that favours actives as a whole. A number with no mark means an inactive call.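 How the source made its calls: active means potentiation over 3 SD above the plate norm (cut at about 30% in these data); inactive means the rest.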

The target in this experiment is D(2) dopamine receptor (Homo sapiens) (UniProt P14416). Put plainly: HTS Assay for Positive Allosteric Modulators of the Human D2 Dopamine Receptor: Primary Screen for Potentiators. Further: 0% is about no effect. To be noted: HEK293 T-REx D2, calcium flux, EC20 dopamine potentiation; at 10 µM; hits give high values. The source says: NIH Chemical Genomics Center [NCGC] NIH Molecular Libraries Probe Centers Network [MLPCN] MLPCN Grant: NS064831-01 Assay Submitter (PI): David Sibley Dopamine receptors (DARs) are involved in the etiology and/or therapy of a number of neuropsychiatric and endocrine disorders. For instance, all receptor-based antiparkinsonian drugs work via stimulating the D2 DAR subtype whereas all FDA-approved antipsychotic agents are antagonists of this receptor. […] There are three different types of allosteric modulators that we are seeking, two of which will stimulate or augment receptor signaling, allosteric agonists and potentiators, while the third, allosteric antagonists, will attenuate receptor signaling. The present primary screening assay measures compound potentiation of an EC20 dopamine response by tracking calcium flux in a […], inducible Hek293 Trex D2 cell line.
Sequence of D(2) dopamine receptor (Homo sapiens) (P14416 whole entry, looked up): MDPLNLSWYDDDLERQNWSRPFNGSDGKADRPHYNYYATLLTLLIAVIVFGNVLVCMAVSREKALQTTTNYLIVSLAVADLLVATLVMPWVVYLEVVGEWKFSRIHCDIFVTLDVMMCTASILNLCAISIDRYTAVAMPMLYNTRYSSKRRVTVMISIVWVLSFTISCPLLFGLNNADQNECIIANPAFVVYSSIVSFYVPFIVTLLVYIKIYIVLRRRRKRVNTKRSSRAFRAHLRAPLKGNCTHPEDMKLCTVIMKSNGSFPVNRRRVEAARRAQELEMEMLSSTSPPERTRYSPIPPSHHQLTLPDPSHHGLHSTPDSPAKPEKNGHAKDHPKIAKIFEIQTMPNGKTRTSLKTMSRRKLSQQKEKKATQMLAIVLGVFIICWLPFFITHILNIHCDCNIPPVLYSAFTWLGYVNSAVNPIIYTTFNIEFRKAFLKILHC
Freshly passaged cells are plated in 1536 well black, clear bottom plates at a density of 4000 cells/well in 3 ul of complete media containing 1x tetracycline inducer. After an overnight incubation at 30 C in 5% CO2, cells are loaded with 2 ul of the no wash Calcium Assay Kit (ABD Bioquest) and incubated at room temperature for 30 to 90 minutes. A 10 cycle (1 second/cycle) baseline measurement is taken and then the FDSS online 1536 pintool delivers 23 nl of compound library (as well as dopamine controls) to the plate. The plate is measured for kinetically at 1 cycle/sec for 180 seconds and is considered to be the agonist portion of the assay (eg, compounds which activate a positive calcium response during this portion are flagged as potential agonists). Following the 180 second read, 1 ul of an EC20 of dopamine is delivered by an onboard pipette head. Measurements are taken kinetically for an additional 180 seconds.
For `O=C(NCCCN1CCN(c2cccc(Cl)c2)CC1)c1nnc(Cc2ccc(F)cc2Cl)o1`, the potentiation is -20.3%.

On to `O=C(NCCc1ccc(F)cc1)c1ccc2nccnc2c1`, for which the potentiation is 1.21%.

For the compound `COc1cccc(NC(=O)C2c3cc(OC)c(OC)cc3C(=O)N(C)C2c2cccnc2)c1` (stereo not given), the potentiation is 30.1% (active).

As to `COc1cc(Cl)c(C)cc1NC(=O)CN1CCCCCC1`, the potentiation was -1.62%.

For `Cc1ccc(CNC(=O)C2CC(=O)N(C3CCCCCCC3)C2)cc1` (stereo not given), the potentiation was 7.03%.

As to `CC(C)CCC(C)NC(=O)c1ccc2nccnc2c1` (stereo not given), the potentiation was 36.8% (active).

On to `CCOc1ccc(C(=O)NCCCN2CCCC2=O)cc1`, for which the potentiation is 30.7% (active).

For the compound `Cc1cc(O)c(C(c2ccccc2)N2CCN(c3ccccc3F)CC2)c(=O)n1Cc1ccco1` (stereo not given), the potentiation is -21.6%.

On to `Cc1cc(C)c2oc(-c3cccc(NC(=O)c4cccc(F)c4)c3C)nc2c1`, for which the potentiation was -6.15%.

On to `CC(C)(C)NS(=O)(=O)c1ccc(NC(=O)C2CCCO2)cc1` (stereo not given), for which the potentiation was 5.45%.

With `CCCN(CCC)CCNC(=O)c1ccc2c(c1)NC(=O)C(CS(=O)(=O)Cc1cccc(Br)c1)N2` (stereo not given), the potentiation was 0.677%.

Take `O=C(CC1(O)C(=O)N(CN2CCOCC2)c2ccccc21)c1ccccc1` (stereo not given): the potentiation is -7.42%.

Turning to `Nc1nc(NCC2CCCO2)nc(Nc2ccccc2F)c1[N+](=O)[O-]` (stereo not given), the potentiation was 31.9% (active).

In the case of `COc1ccc(CCNC(=O)c2cc(=O)c3c(C)cc(C)cc3o2)cc1OC`, the potentiation was -14.8%.

Consider `O=C(Nc1ccc(Br)cc1)c1cc2nc(-c3ccccc3)cc(-c3ccccc3)n2n1`, for which the potentiation was -4.38%.

Consider `CCOC(=O)c1ccc(NC(=O)CCS(=O)(=O)c2ccc3c(c2)oc(=O)n3C)cc1`, for which the potentiation is -4.33%.

Regarding `CCOC(=O)C1CCN(c2ncnc3c2c(-c2ccccc2)cn3-c2cccc(C)c2)CC1`, the potentiation was -2.84%.

As to `CC(C)(C)C(=O)CCN1C(=O)C2(OCCO2)c2ccccc21`, the potentiation was 31.3% (active).

On to `Cn1c(=O)[nH]c(=O)c2c1nc(N1CCN(C(c3ccccc3)c3ccccc3)CC1)n2CCO`, for which the potentiation is 3.98%.

Turning to `Cc1ccc2nc(COc3cccc(NC(=O)Nc4ccc(C)c(Cl)c4)c3)cc(=O)n2c1`, the potentiation is -1.63%.

Consider `O=C1/C(=C/c2cccs2)CCc2ccccc21`, for which the potentiation was 1.15%.

Turning to `Cc1ccc(-n2cnc3cc(C(=O)NCCC4=CCCCC4)ccc32)cc1Cl`, the potentiation is 9.63%.

As for `COc1ccc(CNC(=O)C2CC(c3ccc(C(F)(F)F)cc3)=NO2)cc1` (stereo not given), the potentiation was 11.9%.

For the compound `CCOC(=O)c1cn[nH]c1NC(=S)Nc1ccccc1`, the potentiation is 3.61%.

Take `COc1ccc(Cl)cc1-n1c(C)cc(C(=O)OCC(=O)N2CC(=O)Nc3ccccc32)c1C`: the potentiation was -19.1%.
